Test results from PubChem BioAssay (NCI).
This is part of a sample that, as a whole, favours compounds with a hit. Of some 79,000 tested, about 15% had one in any assay. Active and inactive are the calls of the source. Rule as the data show it: active = growth inhibition above about 70%; inactive = the rest.

Legend:
[1] = NCI Yeast Anticancer Drug Screen. Data for the rad52 strain (AID 147);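 also: 0% = growth of vehicle-treated control cultures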; conditions: S. cerevisiae rad52 mutant growth inhibition, active compounds read high
Summary of the method: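 DNA repair-defective yeast; compound exposure; growth scored against vehicle controls.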

[2] = NCI Yeast Anticancer Drug Screen. Data for the wt1 strain (AID 149);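 also: 0% = growth of vehicle-treated wt1 cultures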; conditions: S. cerevisiae wt1 strain (SPY 50644) growth inhibition, active compounds read high
Summary of the method: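 Measured: growth of wt1 yeast under compound versus vehicle treatment, reported as inhibition.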

[3] = NCI Yeast Anticancer Drug Screen. Data for the rad50EPP+ strain (AID 151);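 also: 0% = growth of vehicle-treated control cultures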; conditions: S. cerevisiae rad50 mutant strain, active compounds read high
Summary of the method: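 rad50EPP+ yeast treated with test compounds. Readout: growth vs vehicle control.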

[4] = NCI Yeast Anticancer Drug Screen. Data for the mgt1 strain (AID 153); conditions: S. cerevisiae mgt1 mutant growth inhibition, active compounds read high
Summary of the method: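 Growth inhibition relative to vehicle controls was scored for the mgt1 yeast strain after compound exposure.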

[5] = NCI Yeast Anticancer Drug Screen. Data for the rad50 strain (AID 155);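 also: 0% = growth of vehicle-only cultures of the same strain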; conditions: S. cerevisiae rad50 strain growth inhibition, active compounds read high
Summary of the method: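 Growth of the mutant yeast was measured after compound exposure and referenced to vehicle-treated cultures.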

[6] = NCI Yeast Anticancer Drug Screen. Data for the mec2-1 strain (AID 157); conditions: S. cerevisiae mec2-1 strain, active compounds read high
Summary of the method: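 Growth inhibition is read against vehicle-treated controls after compound exposure of the mec2-1 yeast strain, which is defective in DNA damage repair or cell cycle control.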

[7] = NCI Yeast Anticancer Drug Screen. Data for the rad14 strain (AID 159);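 also: 0% = growth of vehicle-treated control cultures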; conditions: S. cerevisiae rad14 strain growth inhibition, active compounds read high
Summary of the method: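 Here, inhibition of yeast growth was measured after compound exposure, using a strain with a genetic defect in DNA damage repair and vehicle-treated cultures as the reference.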

[8] = NCI Yeast Anticancer Drug Screen. Data for the sgs1 mgt1 strain (AID 161);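 also: 0% = growth of cultures given vehicle only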; conditions: S. cerevisiae sgs1 mgt1 strain, active compounds read high
Summary of the method: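 Compounds are added to genetically altered yeast, and growth is compared with cultures given vehicle alone to give percent inhibition.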

[9] = NCI Yeast Anticancer Drug Screen. Data for the CLN2oe strain (AID 163);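 also: 0% = growth of vehicle-only control cultures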; conditions: S. cerevisiae CLN2oe strain, active compounds read high
Summary of the method: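 Compound-treated yeast; growth vs vehicle ctrl = % inhibition. Genetically altered strain (cell-cycle control).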

[10] = NCI Yeast Anticancer Drug Screen. Data for the cln2 rad14 strain (AID 165);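 also: 0% = growth equal to vehicle treated cultures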; conditions: S. cerevisiae cln2 rad14 strain, active compounds read high
Summary of the method: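 Growth inhibition, relative to vehicle-treated controls, is the read-out. The test organism is a yeast strain with defined genetic alterations, cln2 rad14.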

[11] = NCI Yeast Anticancer Drug Screen. Data for the bub3 strain (AID 167); conditions: S. cerevisiae bub3 mutant strain, active compounds read high
Summary of the method: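 Whole-cell yeast assay. The mutant strain was incubated with compounds, and growth inhibition was determined by comparison with vehicle-treated cells.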

[12] = NCI Yeast Anticancer Drug Screen. Data for the wt2 strain (AID 169);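 also: 0% = growth of vehicle-treated yeast cultures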; conditions: S. cerevisiae wt2 strain growth inhibition, active compounds read high
Summary of the method: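 Compound exposure of yeast; growth compared with vehicle controls; inhibition reported.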

[13] = NCI Yeast Anticancer Drug Screen. Data for the mlh1 strain (AID 171);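 also: 0% = growth of vehicle-treated control cultures of the same strain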; conditions: S. cerevisiae mlh1 strain growth inhibition, active compounds read high
Summary of the method: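 Compounds are applied to a genetically altered yeast strain, and its growth is compared with that of vehicle-treated cultures to give percent inhibition.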

[14] = NCI Yeast Anticancer Drug Screen. Data for the mlh1 rad18 strain (AID 175); conditions: S. cerevisiae mlh1 rad18 strain growth inhibition, active compounds read high
Summary of the method: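 Cells of a genetically altered yeast strain, deficient in DNA damage repair, were treated with compound. Their growth was then compared with that of vehicle-treated cultures to give inhibition.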

[15] = NCI Yeast Anticancer Drug Screen. Data for the rad18 strain (AID 177); conditions: S. cerevisiae rad18 mutant growth inhibition, active compounds read high
Summary of the method: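 Compounds are applied to a repair-deficient yeast strain, and growth is compared with that of vehicle-treated cultures to give percent inhibition.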

[16] = at 5.0 µM (retest, dose inferred, filed as 0.5)
[17] = at 50.0 µM (retest, dose inferred, filed as 5.0)

Measured: growth inhibition

COCCOC(=O)CCn1cc(F)c(=O)[nH]c1=O
active: [3]; at 100.0 µM 85% | [4]; at 100.0 µM 80% | [5]; [17] 70% | [6]; [17] 78% | [6]; at 50.0 µM 83.5% | [6]; at 100.0 µM 83% | [8]; [17] 82% | [8]; at 50.0 µM 91.7% | [12]; at 100.0 µM 76% | [13]; at 100.0 µM 77%
inactive: [1]; at 1.2 µM -1% | [1]; at 3.7 µM -1% | [1]; at 11.0 µM 11% | [1]; at 33.0 µM 31% | [1]; at 100.0 µM 62% | [2]; at 1.2 µM 0% | [2]; at 3.7 µM 3% | [2]; at 11.0 µM 7% | [2]; at 33.0 µM 12% | [2]; at 100.0 µM 23% | [3]; at 1.2 µM -3% | [3]; at 3.7 µM 3% | [3]; at 11.0 µM 27% | [3]; at 33.0 µM 67% | [4]; at 1.2 µM -1% | [4]; at 3.7 µM 7% | [4]; at 11.0 µM 16% | [4]; at 33.0 µM 48% | [5]; at 1.2 µM -5% | [5]; at 3.7 µM -11% | [5]; [16] 24% | [5]; at 11.0 µM 0% | [5]; at 33.0 µM 34% | [5]; at 50.0 µM 64.1% | [5]; at 100.0 µM 61% | [6]; at 1.2 µM -1% | [6]; at 3.7 µM 3% | [6]; [16] 5% | [6]; at 11.0 µM 13% | [6]; at 33.0 µM 48% | [7]; at 1.2 µM -3% | [7]; at 3.7 µM 0% | [7]; at 11.0 µM 7% | [7]; at 33.0 µM 14% | [7]; at 100.0 µM 34% | [8]; [16] 27% | [9]; at 1.2 µM 0% | [9]; at 3.7 µM 4% | [9]; at 11.0 µM 6% | [9]; at 33.0 µM 15% | [9]; at 100.0 µM 19% | [10]; [16] 22% | [10]; [17] 40% | [10]; at 50.0 µM 36.8% | [11]; at 1.2 µM 0% | [11]; at 3.7 µM 3% | [11]; [16] -8% | [11]; at 11.0 µM 7% | [11]; at 33.0 µM 5% | [11]; [17] 11% | [11]; at 50.0 µM 17.8% | [11]; at 100.0 µM 17% | [12]; at 1.2 µM -1% | [12]; at 3.7 µM 2% | [12]; at 11.0 µM 14% | [12]; at 33.0 µM 48% | [13]; at 1.2 µM 3% | [13]; at 3.7 µM 9% | [13]; at 11.0 µM 18% | [13]; at 33.0 µM 53% | [14]; [16] 13% | [14]; [17] 51% | [14]; at 50.0 µM 62.9% | [15]; at 1.2 µM 1% | [15]; at 3.7 µM 6% | [15]; at 11.0 µM 15% | [15]; at 33.0 µM 32% | [15]; at 100.0 µM 56%
